# Several values for one entry are separate records, joined by “and”; a condition that tells them apart may be missing. Equal values may be shown once. Inconclusive results are not listed. Entries that show only a call come without a potency. A structure can be active in one record and inactive in another. Activity calls are given as the source filed them. Calls come from the whole dose curve; as a rule, active = well fitted curve in the direction sought with a large enough effect; inconclusive = small, poorly fitted or top-dose-only effect, or another doubt; inactive = no such curve, though single readings can be large; an effect the other way counts as inactive or inconclusive.
# Key:
# CRL-7250 = normal cell line; assay: Cytotoxic Profiling of Annotated Libraries Using Quantitative High-Throughput Screening (AID 1296008); settings: Five cell lines viability, CellTiter-Glo ATP luminescence, 48-72 h; max response: stronger effect = lower value; note: nearly all actives have a fitted effect of over 60% in size
# In short: (§1)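 Cytotoxicity was measured as CellTiter-Glo ATP luminescence, read after 10 min at room temperature. Compound treatment of the cells lasted 48 or 72 hr at 37 degrees Celsius in a qHTS format.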
# HEK293 = assay: as above; settings: Five cell lines viability, CellTiter-Glo ATP luminescence, 48-72 h; max response: stronger effect = lower value
# In short: as §1
# HaCat [1] = assay: as above; settings: Five cell lines viability, CellTiter-Glo ATP luminescence, 48-72 h; max response: stronger effect = lower value
# In short: as §1
# KB-3-1 = assay: as above; settings: Five cell lines viability, CellTiter-Glo ATP luminescence, 48-72 h; max response: stronger effect = lower value
# In short: as §1
# NIH3T3 [2] = assay: as above; settings: Five cell lines viability, CellTiter-Glo ATP luminescence, 48-72 h; max response: stronger effect = lower value
# In short: as §1
# HACAT [3] = assay: qHTS assay to identify novel small-molecules to repurpose for Merkel cell carcinoma treatment (AID 1296009); settings: MCC and control cell lines, CellTiter-Glo viability, 72 h; note: nearly all actives have a fitted effect of over 60% in size
# In short: (§2)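 Cell viability, measured as CellTiter-Glo luminescence, was normalized between DMSO and no-cell wells. The cells had been exposed to 8- or 11-point compound dilutions for 72 hr at 37 degree celsius.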
# HEK293T = assay: as above; settings: MCC and control cell lines, CellTiter-Glo viability, 72 h; at 44.8 µM (top of the series) unless noted
# In short: as §2
# MCC-13 = assay: as above; settings: MCC and control cell lines, CellTiter-Glo viability, 72 h; series mostly up to 46 µM
# In short: as §2
# MCC-26 = assay: as above; settings: MCC and control cell lines, CellTiter-Glo viability, 72 h; series mostly up to 46 µM
# In short: as §2
# MKL-1 = assay: as above; settings: MCC and control cell lines, CellTiter-Glo viability, 72 h; series mostly up to 46 µM
# In short: as §2
# MKL-2 = assay: as above; settings: MCC and control cell lines, CellTiter-Glo viability, 72 h; series mostly up to 46 µM
# In short: as §2
# UISO = assay: as above; settings: MCC and control cell lines, CellTiter-Glo viability, 72 h; series mostly up to 46 µM
# In short: as §2
# WaGa = assay: as above; settings: MCC and control cell lines, CellTiter-Glo viability, 72 h; series mostly up to 46 µM
# In short: as §2
# C33A = assay: Primary qHTS to identify gynecologic anti-cancer compounds using libraries of approved drugs and bioactive compounds (AID 1345084); settings: Gynecologic cancer cell panel viability, ATPlite luminescence, 48 h; series mostly up to 57.5 µM; note: nearly all actives have a fitted effect of over 55% in size
# In short: (§3)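 Cells, 1,000 per well, were allowed to settle for 16 h at 37 C before compound addition. Five concentrations were tested for 48 h, and viability was read by ATPlite luminescence after 15 min at room temperature.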
# CAOV3 = assay: as above; settings: Gynecologic cancer cell panel viability, ATPlite luminescence, 48 h; series mostly up to 57.5 µM
# In short: as §3
# CASKI = assay: as above; settings: Gynecologic cancer cell panel viability, ATPlite luminescence, 48 h; series mostly up to 57.5 µM
# In short: as §3
# Es-2 = assay: as above; settings: Gynecologic cancer cell panel viability, ATPlite luminescence, 48 h; series mostly up to 57.5 µM
# In short: as §3
# TAB165 = assay: qHTS profiling for inhibitors of Plasmodium falciparum proliferation (AID 504749); note: nearly all actives have a fitted effect of over 60% in size; settings: P. falciparum in erythrocytes, SYBR Green DNA, 72 h; series mostly up to 28.7 µM
# In short: (§4)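 SYBR Green fluorescence of parasite DNA, read after lysis and overnight dark incubation, measured growth over 72 h in erythrocyte culture at 0.3% parasitemia and 2.5% hematocrit. Data normalised to DMSO and 0.29 uM artemisinin, with plate-drift correction.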
# W2 = assay: as above; settings: P. falciparum in erythrocytes, SYBR Green DNA, 72 h; series mostly up to 28.7 µM
# In short: as §4
# NIH3T3 [4] = assay: qHTS assay to identify novel small-molecules to repurpose for Merkel cell carcinoma treatment (AID 1296009); settings: MCC and control cell lines, CellTiter-Glo viability, 72 h; at 44.8 µM (top of the series) unless noted; note: nearly all actives have a fitted effect of over 60% in size
# In short: as §2
# [5] = at 44.8 µM (top of the series) unless noted
# Potency is the fitted concentration of half-maximal effect.
structure (smiles),measurement,setting,value
CC(=O)CC(c1ccccc1)c1c(O)c2ccccc2oc1=O (stereo not given),max response,CRL-7250,-2.79% (inactive)
same,outcome,CRL-7250,inactive
same,outcome,HEK293,inactive
same,max response,HaCat [1],-6.98% (inactive)
same,outcome,HaCat [1],inactive
same,max response,KB-3-1,7.33% (inactive) and -13.6% (inactive) and 2.81% (inactive)
same,max response,NIH3T3 [2],-11.7% (inactive) and -5.84% (inactive)
same,outcome,HACAT [3]; [5],inactive
same,outcome,HEK293T,inactive
same,Potency,MCC-13,inactive
same,Potency,MCC-26,inactive
same,Potency,MKL-1,inactive
same,Potency,MKL-2,inactive
same,Potency,UISO,inactive
same,Potency,WaGa,inactive
same,Potency,C33A,inactive
same,Potency,CAOV3,inactive
same,Potency,CASKI,inactive
same,Potency,Es-2,inactive
O=NN(CCCl)C(=O)NC1CCCCC1,Potency,TAB165,inactive
same,Potency,W2,inactive
same,max response,CRL-7250,4.87% (inactive)
same,outcome,CRL-7250,inactive
same,max response,HEK293,3.97% (inactive)
same,outcome,HEK293,inactive
same,max response,HaCat [1],4.22% (inactive)
same,outcome,HaCat [1],inactive
same,max response,KB-3-1,2.75% (inactive)
same,outcome,KB-3-1,inactive
same,max response,NIH3T3 [2],-1.41% (inactive)
same,outcome,NIH3T3 [2],inactive
same,outcome,HACAT [3]; [5],inactive
same,outcome,HEK293T,inactive
same,Potency,MCC-13,inactive
same,Potency,MCC-26,inactive
same,Potency,MKL-1,inactive
same,Potency,MKL-2,inactive
same,outcome,NIH3T3 [4],inactive
same,Potency,UISO,inactive
same,Potency,WaGa,inactive
same,Potency,C33A,inactive
same,Potency,CAOV3,inactive
same,Potency,CASKI,inactive
same,Potency,Es-2,inactive
CN1CCN(c2c(F)cc3c(=O)c(C(=O)O)cn4c3c2OCN4C)CC1,Potency,TAB165,inactive
same,max response,CRL-7250,-0.174% (inactive)
same,outcome,CRL-7250,inactive
same,max response,HEK293,-2.04% (inactive)
same,outcome,HEK293,inactive
same,outcome,HaCat [1],inactive
same,max response,KB-3-1,-7.62% (inactive)
same,outcome,KB-3-1,inactive
same,max response,NIH3T3 [2],2.5% (inactive) and 4.99% (inactive)
same,outcome,HACAT [3]; at 17.4 µM (top of the series),inactive
same,outcome,HACAT [3]; at 44.8 µM (top of the series),inactive
same,outcome,HEK293T,inactive [at 17.4 µM]
same,Potency,MCC-13,inactive
same,Potency,MCC-26,inactive
same,Potency,MKL-1,inactive
same,Potency,MKL-2,inactive
same,Potency,UISO,inactive
same,Potency,WaGa,inactive
same,Potency,C33A,inactive
same,Potency,CAOV3,inactive
same,Potency,CASKI,inactive
same,Potency,Es-2,inactive
CC1=CC(=O)c2ccccc2C1=O,Potency,TAB165,inactive
same,Potency,W2,6.01 µM (active)
same,max response,CRL-7250,3.35% (inactive)
same,outcome,CRL-7250,inactive
same,max response,HEK293,2.41% (inactive)
same,outcome,HEK293,inactive
same,outcome,HaCat [1],inactive
same,max response,KB-3-1,1.53% (inactive)
same,outcome,KB-3-1,inactive
same,max response,NIH3T3 [2],-2.61% (inactive)
same,outcome,NIH3T3 [2],inactive
same,outcome,HACAT [3]; [5],inactive
same,outcome,HEK293T,inactive
same,Potency,MCC-13,inactive
same,Potency,MCC-26,inactive
same,Potency,MKL-1,inactive
same,Potency,MKL-2,inactive
same,outcome,NIH3T3 [4],inactive
same,Potency,UISO,inactive
same,Potency,WaGa,inactive
same,Potency,C33A,inactive
same,Potency,CAOV3,inactive
same,Potency,CASKI,inactive
same,Potency,Es-2,inactive
COc1cc2c(Nc3ccc(Br)cc3F)ncnc2cc1OCC1CCN(C)CC1,Potency,TAB165,3.55 µM (active)
same,Potency,W2,3.38 µM (active)
same,Potency,CRL-7250,18.7 µM (active)
same,outcome,CRL-7250,inactive
same,Potency,HEK293,26.4 µM (active)
same,max response,HEK293,-4.93% (inactive)
same,Potency,HaCat [1],7.31 µM (active)
same,max response,HaCat [1],0.174% (inactive)
same,max response,KB-3-1,-19.6% (inactive)
same,Potency,NIH3T3 [2],5.9 µM (active) and 5.17 µM (active)
same,outcome,NIH3T3 [2],inactive
same,Potency,MCC-13,23.5 µM (active) and inactive
same,Potency,MCC-26,inactive
same,Potency,MKL-1,inactive
same,Potency,MKL-2,inactive
same,outcome,NIH3T3 [4],inactive
same,Potency,UISO,20.9 µM (active) and inactive
same,Potency,WaGa,inactive
same,Potency,C33A,inactive and 22.4 µM (active)
same,Potency,CAOV3,inactive
same,Potency,CASKI,inactive
same,Potency,Es-2,inactive
CC1=NN(c2ccccc2)C(=O)C1,Potency,TAB165,inactive
same,max response,CRL-7250,-10.4% (inactive) and -10.5% (inactive)
same,outcome,CRL-7250,inactive
same,max response,HEK293,-7.12% (inactive) and -3.41% (inactive) and -4.46% (inactive)
same,max response,HaCat [1],-6.55% (inactive)
same,outcome,HaCat [1],inactive
same,max response,KB-3-1,3.2% (inactive)
same,outcome,KB-3-1,inactive
same,max response,NIH3T3 [2],2.82% (inactive)
same,outcome,NIH3T3 [2],inactive
same,outcome,HACAT [3]; [5],inactive
same,Potency,MCC-13,inactive
same,Potency,MCC-26,inactive
same,Potency,MKL-1,inactive
same,Potency,MKL-2,inactive
same,outcome,NIH3T3 [4],inactive
same,Potency,UISO,inactive
same,Potency,WaGa,inactive
same,Potency,C33A,inactive
same,Potency,CAOV3,inactive
same,Potency,CASKI,inactive
same,Potency,Es-2,inactive
CN(C)CCc1c[nH]c2ccc(C[C@H]3COC(=O)N3)cc12,max response,CRL-7250,-10.2% (inactive)
same,outcome,CRL-7250,inactive
same,Potency,HEK293,4.18 µM (active)
same,max response,HEK293,4.33% (inactive) and -3.7% (inactive)
same,Potency,HaCat [1],14.8 µM (active)
same,max response,HaCat [1],4.23% (inactive)
same,outcome,HaCat [1],inactive
same,max response,KB-3-1,7.3% (inactive) and 1.82% (inactive)
same,Potency,NIH3T3 [2],10.5 µM (active)
same,max response,NIH3T3 [2],-0.145% (inactive)
same,outcome,NIH3T3 [2],inactive
same,outcome,HACAT [3]; [5],inactive
same,Potency,MCC-13,inactive
same,Potency,MKL-1,inactive
same,Potency,MKL-2,inactive
same,outcome,NIH3T3 [4],inactive
same,Potency,UISO,inactive
same,Potency,WaGa,inactive
same,Potency,C33A,inactive
same,Potency,CAOV3,inactive
same,Potency,CASKI,inactive
same,Potency,Es-2,inactive
COc1ccccc1OCC(O)COC(N)=O (stereo not given),max response,CRL-7250,-1.17% (inactive)
same,outcome,CRL-7250,inactive
same,max response,HEK293,2.15% (inactive)
same,outcome,HEK293,inactive
same,max response,HaCat [1],-15.7% (inactive)
same,outcome,HaCat [1],inactive
same,max response,KB-3-1,5.86% (inactive) and 1.39% (inactive)
same,max response,NIH3T3 [2],4.42% (inactive) and 1.69% (inactive)
same,outcome,HACAT [3]; [5],inactive
same,outcome,HEK293T,inactive
same,Potency,MCC-13,inactive
same,Potency,MKL-1,inactive
same,Potency,MKL-2,inactive
same,Potency,UISO,inactive
same,Potency,WaGa,inactive
same,Potency,C33A,inactive
same,Potency,CAOV3,inactive
same,Potency,CASKI,inactive
same,Potency,Es-2,inactive

# From PubChem BioAssay (NCATS)
